In PubChem BioAssay (NCI):
This is part of a sample that, as a whole, favours compounds with a hit. Of some 83,000 tested, about 20% had one in any assay.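 Activity criterion: percent growth below 10, measured after cells in 96-well plates were exposed to a single compound concentration for 48 hours.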 The source made the active and inactive calls.

What was measured:
Assay in all cases: NCI-60 one-dose screen, 48 h (100 = growth as untreated, 0 = no growth, -100 = all killed)
Conditions in all cases: 10 µM unless noted
[1] = system: NCI-H23 lung
[2] = system: NCI-H226 lung
[3] = system: NCI-H322M lung
[4] = system: HOP-62 NSCLC
[5] = system: NCI-H460 lung
[6] = system: HOP-92 NSCLC
[7] = system: NCI-H522 lung
[8] = system: A549/ATCC NSCLC
[9] = system: 786-0 renal
[10] = system: COLO 205 colon
[11] = system: DU-145 prostate
[12] = system: K-562 leukemia
[13] = system: MALME-3M melanoma
[14] = system: MDA-MB-231 breast
[15] = system: RXF 393 renal
[16] = system: SF-268 CNS
[17] = system: SF-295 CNS
[18] = system: SF-539 CNS
[19] = system: UACC-257 melanoma
[20] = system: M14 melanoma

Measured: growth

CCOC(=O)c1nnn(Cc2cc(=O)oc3ccc(O)cc23)c1C
inactive: [1] 101% | [2] 99.6% | [3] 105% | [4] 102% | [5] 99.3% | [6] 103% | [7] 97.1% | [8] 98.6% | [9] 103% | [10] 105% | [11] 115% | [12] 103% | [13] 103% | [14] 105% | [15] 113% | [16] 108% | [17] 97.7% | [18] 102% | [19] 105% | [20] 100%

CN(C)CCn1c(=O)c2ccccc2n2nc3ccccc3c12
inactive: [1] 87.3% | [2] 84.8% | [3] 85% | [4] 90.9% | [5] 70.4% | [6] 99.6% | [7] 97.4% | [8] 61.2% | [9] 93.9% | [10] 57.2% | [11] 101% | [12] 86.5% | [13] 92.4% | [14] 90.8% | [15] 74.3% | [16] 98.6% | [17] 75% | [18] 87.9% | [19] 105% | [20] 92.1%

O=C(NCc1ccc(Cn2c(=O)sn(-c3ccccc3)c2=O)cc1)OCc1ccc2cccc(O)c2n1
active: [1] -67.4% | [4] -58.2% | [6] -65.3% | [7] -53.5% | [8] -27.3% | [9] -87.7% | [10] -57.4% | [11] -91.7% | [12] -9.02% | [13] -68.7% | [14] -45.7% | [15] -94.3% | [16] -46.2% | [18] -91.7% | [19] -25% | [20] -64.2%
inactive: [2] 35.6% | [3] 67.4% | [5] 27.2% | [17] 50.2%

C[C@@H]1NC(=O)[C@H](Cc2ccccc2)N(Cc2cccnc2)C1=O
inactive: [1] 101% | [2] 90.4% | [3] 109% | [4] 94.8% | [5] 102% | [6] 84.7% | [7] 95.9% | [8] 94.6% | [9] 90.3% | [10] 105% | [11] 108% | [12] 89% | [13] 101% | [14] 97.3% | [15] 108% | [16] 104% | [17] 97% | [18] 101% | [19] 91.7% | [20] 93.8%

CN1C(=O)N2CN3CCCN(C3)CN3C(=S)NC1C23 (stereo not given)
inactive: [1] 103% | [2] 99.6% | [3] 105% | [4] 104% | [5] 105% | [6] 98.7% | [7] 95% | [8] 87% | [9] 102% | [10] 117% | [11] 103% | [12] 97.1% | [13] 112% | [14] 104% | [15] 109% | [16] 99.8% | [17] 105% | [18] 103% | [19] 87.6% | [20] 107%

N#Cc1nn(-c2cc(=O)[nH]c3ccc(Br)cc23)c(N)c1C#N
inactive: [1] 102% | [2] 98.4% | [3] 93.3% | [4] 83.2% | [5] 105% | [7] 78.4% | [8] 101% | [9] 97.4% | [10] 80% | [11] 117% | [13] 89.4% | [14] 85.3% | [15] 115% | [16] 108% | [17] 101% | [18] 105% | [19] 93.4% | [20] 90.1%
active: [6] -90.8% | [12] -12.4%

CS(=O)(=O)Nc1cc(-c2ccc3ncnc(Nc4ccc(OCc5ccccn5)c(Cl)c4)c3c2)cnc1Cl
inactive: [2] 21.2% | [4] 15.3% | [8] 11.8% | [9] 22.2% | [11] 16.5% | [12] 21.1% | [16] 10.9% | [19] 14.3% | [20] 30%
active: [1] -8.13% | [3] 9.88% | [5] 9.64% | [6] -6.05% | [7] -18.3% | [10] -90.9% | [13] -35.7% | [14] 2.29% | [15] -31.4% | [17] -2.49% | [18] -11.7%

C=C1C(=O)O[C@H]2[C@H]1CC/C(COC(=O)NCc1ccc(Cn3c(=O)sn(-c4ccccc4)c3=O)cc1)=C\CC[C@@]1(C)O[C@@H]21
inactive: [1] 91.7% | [2] 55.1% | [3] 92.7% | [4] 126% | [5] 81.3% | [6] 10.3% | [8] 114% | [9] 39.7% | [11] 23.3% | [14] 47.2% | [16] 46.6% | [17] 108% | [18] 29% | [19] 68.3% | [20] 14.4%
active: [7] -70.6% | [10] 3.5% | [12] 1.19% | [13] -9.16% | [15] 6.99%

CN(C)c1ccc(/C=N\NC(=O)c2ccc3nc(-c4ccc(Cl)cc4)[nH]c3c2)cc1
inactive: [1] 61.4% | [2] 93.1% | [3] 77.6% | [4] 60.5% | [5] 36.2% | [6] 84.6% | [7] 96.1% | [8] 17.8% | [9] 12.2% | [10] 41.3% | [11] 85.4% | [12] 38.8% | [13] 11.8% | [14] 63.9% | [15] 77.4% | [16] 78.2% | [17] 31.3% | [18] 88% | [19] 100% | [20] 60.3%

O=CN1N=C(c2cccc(Nc3ccnc4cc(Cl)ccc34)c2)CC1c1ccc(Cl)cc1 (stereo not given)
inactive: [2] 59.4% | [3] 59.6% | [4] 24.2% | [5] 19.3% | [6] 21.9% | [8] 34.3% | [9] 28.8% | [11] 23.8% | [12] 15.8% | [13] 44.4% | [14] 30.2% | [16] 37.1% | [17] 11.7% | [18] 19.2% | [19] 52.8% | [20] 21.7%
active: [1] 1.81% | [7] -17.4% | [10] -9.28% | [15] -4.85%

COc1ccc2cc(-c3nc4ccc(C)cn4c3NCc3ccco3)c(=O)[nH]c2c1
inactive: [1] 70.2% | [2] 76.4% | [3] 74.1% | [4] 90.7% | [5] 88.9% | [6] 20.6% | [7] 87.3% | [8] 85.2% | [9] 67.9% | [10] 76% | [11] 71.7% | [12] 74.3% | [13] 75.4% | [14] 49.6% | [15] 73.4% | [16] 71.6% | [17] 74.8% | [18] 65.5% | [19] 103% | [20] 86.8%

O=[N+]([O-])c1ccccc1Sc1ccccc1[N+](=O)[O-]
inactive: [1] 93.7% | [2] 98.5% | [3] 91.4% | [4] 92.8% | [5] 103% | [6] 78.6% | [7] 87.8% | [8] 87.2% | [9] 93.4% | [10] 110% | [11] 104% | [12] 97.5% | [13] 92.4% | [14] 105% | [15] 98.1% | [16] 88% | [17] 101% | [18] 94.8% | [19] 107% | [20] 100%

C=C(C)[C@@H]1CC[C@]2(CO)CC[C@]3(C)[C@H](CC[C@@H]4[C@@](C)(CCCN)[C@H](C(=C)C)CC[C@]43C)[C@@H]12
active: [1] -70.1% | [3] -53.9% | [4] -62.8% | [5] -93.8% | [6] -41% | [7] -48.6% | [8] -68.8% | [9] -98.5% | [10] -58% | [11] -44.8% | [12] -5.14% | [13] -94.7% | [14] -96.3% | [15] -85.3% | [16] -41.9% | [17] -75.5% | [18] -97.1% | [19] -78.9% | [20] -74.9%
inactive: [2] 13.1%

COc1ccc(/C=N/NC(=O)Cn2c(-c3ccc(S(C)(=O)=O)cc3)nc3ccccc32)cc1
inactive: [1] 95.5% | [2] 99.6% | [3] 91.3% | [4] 107% | [5] 102% | [6] 94.1% | [7] 92.9% | [8] 113% | [9] 99.3% | [10] 111% | [11] 111% | [12] 98.9% | [13] 89% | [14] 95.8% | [15] 104% | [16] 102% | [17] 93.1% | [18] 96.4% | [19] 112% | [20] 92.1%

CCN(CC)C(=O)CC1=C(C)/C(=C/c2[nH]c(-c3ccc[nH]3)cc2OC)N=C1C
active: [5] 9.17% | [6] -14.8% | [8] 4.73% | [9] -13.3% | [12] 6.08% | [13] 1.07% | [14] -0.929% | [17] -51.6% | [19] 5.68% | [20] -55.8%
inactive: [1] 34% | [2] 20% | [3] 37.1% | [4] 33.1% | [7] 10.1% | [10] 15.9% | [11] 34.8% | [15] 35.9% | [16] 21.7% | [18] 20.6%

CN1CCN(Cc2ccc(NC(=O)c3cncc(C#Cc4cnc(N)cc4C#N)c3)cc2C(F)(F)F)CC1
active: [2] 7.61% | [5] 7.15% | [6] -5.52% | [7] 9.51% | [10] -31.2% | [13] -4.04% | [14] 6.83% | [18] -12% | [19] 3.84% | [20] -23.1%
inactive: [1] 15.3% | [3] 17% | [4] 12.1% | [8] 19.2% | [9] 24.9% | [11] 21.1% | [12] 15.9% | [15] 13.4% | [16] 23.5% | [17] 24.5%
